Assay [1] can be described thus: NCI Yeast Anticancer Drug Screen. Data for the rad50 strain (AID 155).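 Also: 0% = growth of vehicle-only cultures of the same strain.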 As to conditions: S. cerevisiae rad50 strain growth inhibition; at 50.0 µM; active compounds read high. The gist of the method:
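Vehicle-treated cultures provide the reference for the growth inhibition reported for compound-exposed, repair-deficient yeast.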

The nature of assay [2]: NCI Yeast Anticancer Drug Screen. Data for the mec2-1 strain (AID 157). As to conditions: S. cerevisiae mec2-1 strain, at 50.0 µM, active compounds read high. The method, boiled down: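 Growth inhibition is read against vehicle-treated controls after compound exposure of the mec2-1 yeast strain, which is defective in DNA damage repair or cell cycle control.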
The nature of assay [3]: NCI Yeast Anticancer Drug Screen. Data for the sgs1 mgt1 strain (AID 161).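 Also: 0% = growth of cultures given vehicle only.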 As to conditions: S. cerevisiae sgs1 mgt1 strain, at 50.0 µM, active compounds read high. The gist of the method: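 This yeast growth screen uses a strain with defined DNA-repair lesions; compound-treated growth is compared with vehicle-treated growth.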
Assay [4] in a line: NCI Yeast Anticancer Drug Screen. Data for the cln2 rad14 strain (AID 165).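 Also: 0% = growth equal to vehicle treated cultures.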 To be noted: S. cerevisiae cln2 rad14 strain, at 50.0 µM, active compounds read high. The gist of the method: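 Growth inhibition, relative to vehicle-treated controls, is the read-out. The test organism is a yeast strain with defined genetic alterations, cln2 rad14.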
Assay [5] can be described thus: NCI Yeast Anticancer Drug Screen. Data for the bub3 strain (AID 167). As to conditions: S. cerevisiae bub3 mutant strain, at 50.0 µM, active compounds read high. The gist of the method: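 Mutant yeast screening strain plus compound; vehicle-treated cultures serve as the 0% inhibition reference.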
A short description of assay [6]: NCI Yeast Anticancer Drug Screen. Data for the mlh1 rad18 strain (AID 175). To be noted: S. cerevisiae mlh1 rad18 strain growth inhibition; at 50.0 µM; active compounds read high. The method, boiled down:
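Cells of a genetically altered yeast strain, deficient in DNA damage repair, were treated with compound. Their growth was then compared with that of vehicle-treated cultures to give inhibition.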

Drawing on PubChem BioAssay (NCI), this text covers growth inhibition for 20 compounds.

This is part of a sample that, as a whole, favours compounds with a hit. Of some 79,000 tested, about 15% had one in any assay. Unmarked numbers belong to inactive results. Calls of active or inactive are those of the source. Rule as the data show it: active = growth inhibition above about 70%; inactive = the rest.

Turning to `NS(=O)(=O)c1ccc(NC2=CC(=O)C(=O)c3ccccc32)cc1`, the growth inhibition is -6.4% in assay [1]; -5.6% in assay [2]; -21.4% in assay [3]; 2.4% in assay [4]; -7.55% in assay [5]; -11.6% in assay [6].
On to `CC1OC1P(=O)(O)O` (stereo not given), for which the growth inhibition in assay [1] is 16.6%; in assay [2], -5.9%; in assay [3] it was -4.55%; in assay [4], 1.7%; in assay [5], -3.3%; in assay [6], -6.55%.
For the compound `CCOC(=O)C(=N\Nc1cc(C)cc(C)c1)/C(C)=N\NC(N)=S`, the growth inhibition in assay [1] was 25.1%; in assay [2], 38.8%; in assay [3], 20.1%; in assay [4] it was 57.5%; in assay [5] it was 58.5%; in assay [6], 45.6%.
As to `CC(C)Oc1ccc(C(=O)O)cc1`, the growth inhibition was 23.6% in assay [1]; 5.05% in assay [2]; 4.75% in assay [3]; -0.15% in assay [4]; -19.1% in assay [5]; 14.1% in assay [6].
For `CC(C)(N=NC(C)(C)C(=O)NCCO)C(=O)NCCO`, the growth inhibition in assay [1] was -6.15%; in assay [2], -6.65%; in assay [3] it was 0.85%; in assay [4], 19.7%; in assay [5], 2%; in assay [6], -0.65%.
Take `CCC[CH2][Sn]([CH2]CCC)([O]C(=O)c1nccnc1N)[O]C(=O)c1nccnc1N`: the growth inhibition is 92.2% (active) in assay [1]; 92.5% (active) in assay [2]; 93% (active) in assay [3]; 92.2% (active) in assay [4]; 90.3% (active) in assay [5]; 88.2% (active) in assay [6].
As for `COC(=O)C(CCS(=O)(=O)CC(=O)C(=O)Nc1cccc(C(C)=O)c1)C(=O)OC`, the growth inhibition in assay [1] is -12.6%; in assay [2], -15.1%; in assay [3], -16.1%; in assay [4] it was -17.1%; in assay [5], -26.2%; in assay [6] it was -5.95%.
For `CCCCn1cnc2c(SC(C)C)nc(N)nc21`, the growth inhibition in assay [1] is -13.1%; in assay [2] it was -2.15%; in assay [3], 17.4%; in assay [4] it was -24.9%; in assay [5], 8.8%; in assay [6] it was -16.2%.
On to `NNc1cn[nH]c(=O)c1Cl`, for which the growth inhibition is -16.6% in assay [1]; -28.2% in assay [2]; -10.1% in assay [3]; 4.4% in assay [4]; -3.85% in assay [5]; -26.4% in assay [6].
`NC(=O)c1c(N)nnc(-c2ccccc2)c1-c1ccccc1`: the growth inhibition in assay [1] is -6.15%; in assay [2] it was -7.65%; in assay [3], -5.75%; in assay [4], -25.8%; in assay [5], -3.45%; in assay [6], -16.2%.
Take `CC1(C)CCCN1C(=O)Nc1ccc([N+](=O)[O-])cc1[N+](=O)[O-]`: the growth inhibition is 4.1% in assay [1]; -7.7% in assay [2]; 5.4% in assay [3]; -12.6% in assay [4]; -4.15% in assay [5]; -14.1% in assay [6].
Take `CCCCCC1c2cc(O)ccc2OC1N1CCOCC1` (stereo not given): the growth inhibition in assay [1] was 49.2%; in assay [2], 44.5%; in assay [3] it was 47.5%; in assay [4] it was 48.6%; in assay [5] it was 46.7%; in assay [6] it was 88.7% (active).
In the case of `CCCCOC(=O)c1ccc(NC(=O)Nc2cc([N+](=O)[O-])ccc2F)cc1`, the growth inhibition in assay [1] is 56.4%; in assay [2] it was 54.6%; in assay [3] it was 63%; in assay [4], 54.6%; in assay [5] it was 12.3%; in assay [6], 71.2% (active).
As to `C/C=C(\C)CCC(C)(O)CC` (stereo not given), the growth inhibition was 2.2% in assay [1]; -15.6% in assay [2]; 7.45% in assay [3]; 3% in assay [4]; -22.4% in assay [5]; 14.1% in assay [6].
`COC1=C2CC(C)CC(OC)C(O)C(C)/C=C(\C)C(OC(N)=O)C(OC)/C=C\C=C(/C)C(=O)NC(=C(C=NC(C)(C)C)C1=O)C2=O` (stereo not given): the growth inhibition is 9.15% in assay [1]; 23.2% in assay [2]; 23.2% in assay [3]; 46.1% in assay [4]; 6.4% in assay [5]; 18.5% in assay [6].
For `CC(C)(C)CC(C)(C)NC(=O)CCl`, the growth inhibition in assay [1] is -6.05%; in assay [2], 2.15%; in assay [3], 2.6%; in assay [4], -4.85%; in assay [5], 10.3%; in assay [6], -5.45%.
With `C=C(C)[C@@H]1CC[C@@H]2C(=CC[C@]3(C)C([C@H](C)CC/C=C(/C)C(=O)O)CC[C@@]23C)[C@@]1(C)CCC(=O)O` (stereo not given in full), the growth inhibition in assay [1] is 15.6%; in assay [2], -4.95%; in assay [3] it was -0.85%; in assay [4], 14.4%; in assay [5] it was 4.05%; in assay [6], -63.2%.
In the case of `C=CCOC(=O)OC(C)C(=O)OCC=C` (stereo not given), the growth inhibition was 27% in assay [1]; 13.1% in assay [2]; 15.4% in assay [3]; 7.55% in assay [4]; -2.25% in assay [5]; -2.5% in assay [6].
For `Cc1cc(O)c(C(C)C)cc1NC(=S)Nc1ccc(S(=O)(=O)c2ccc(NC(=S)Nc3cc(C(C)C)c(O)cc3C)cc2)cc1`, the growth inhibition was 7.55% in assay [1]; 20.1% in assay [2]; 36.9% in assay [3]; 17.9% in assay [4]; 6.65% in assay [5]; 51.2% in assay [6].
In the case of `Nc1cccc(Cl)c1C(=O)O`, the growth inhibition is -28.1% in assay [1]; -30.2% in assay [2]; -10.8% in assay [3]; -11.7% in assay [4]; -25.8% in assay [5]; -19.2% in assay [6].
